The record followed here is the supplement of paper PMC6555819.

The test system of the assay is VDR:RXRa (NR concentration 270 nM, RXRa partner concentration 90 nM). Briefly: PBM binding z-score (relative to random genomic background probes); higher = stronger binding; sequences stand for … in GC…GCGATTGACAGCGTAGAATGAAGG
As for the experimental part: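 Protein-binding microarray (Agilent 4x180K custom design, double-stranded 60-nt probes: 5' GC cap, 34-nt variable region, 24-nt constant primer region; full probe sequence given). Purified or IVT nuclear receptor:RXRα heterodimers (3:1 NR:RXRα, mostly 270:90 nM) or homodimers were incubated for 1 h in PBS with 2% milk and no ligand, then detected with Alexa488 antibodies. Fluorescence from o1-orientation probes (~5 replicates averaged) was converted to z-scores against 500 random hg19 background probes. Variable regions are seed direct-repeat (DR0–DR5) sites, all their single-nucleotide variants and half-site ablations.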
TTACCAAGGTGAAAGGTCGTTGATGCACGCCTTG displayed a PBM binding z-score of 3.14.

With AGAATGAGGTTGCCAAAGATCAGGGAAACGCTTG, the PBM binding z-score was 0.143.

Sequence TTACCAAGGTGATCTGAGGTCGTTGATCCAACTC had a PBM binding z-score of 4.13.

In turn, CGTCCAAGGTCAATGGTAGGTCAGTGAAAGCATT gave a PBM binding z-score of 4.89.

TCCTATAGGTAATACAGGTGAAAGTCGGCATCTA returned a PBM binding z-score of 0.718.

Regarding GCAGACACGTGAAACGCAGGTAACTCAGGGTGGC, the PBM binding z-score was -0.854.

ATCTCTAGGTAAACATAGTTCAGTGAATGCAAAT: the PBM binding z-score came out at 1.34.

Sequence CATCCAAGGTCAATGCTAGGTCAGTGAAAGCATT had a PBM binding z-score of 4.82.

The sequence CCTACTGGGGCATTCAGAGGTCATTGATCATATG showed a PBM binding z-score of 4.47.

ATCTCCAGGTAAAAGTTCAGTGAATCCCGAGGAT displayed a PBM binding z-score of 1.43.

As for CCTAGCATGCCAATCTGGGTCACTCAAGGCTTGA, the PBM binding z-score is 0.733.

Turning to AGAATGAGGTTATTAAGAGCAGGGAATTGCGGTC, the PBM binding z-score turned out to be 2.

Consider TCTAGCAGGCCAGAGGGTCACTAAAGAGGTACGG, for which the PBM binding z-score amounted to 1.24.

As for CAAACTAGGTCACCGGAAGGTCGAAGTCCGCATG, the PBM binding z-score was 4.47.

In turn, CGTCCAATGTCAGAGAGGTCAGTGAATGCCGAGT registered a PBM binding z-score of 5.22.

Sequence ATCTCGAGGTAACAAGTTCAGTGAAAGAGAGGAC displayed a PBM binding z-score of 2.63.

The sequence CCTACTGGGCCAAAGGTCATTGATTCCAATGCTC displayed a PBM binding z-score of 4.75.

Sequence CCTACTGGGCCACGAAAGGTCATCGATTCAGTGA gave a PBM binding z-score of 4.24.

TCGTATAGGTAATACAGGTGAAAGTCGGCATCTA: the PBM binding z-score is 0.991.

ATTTCTAGGTAAAAGTTCAGTGAATCCCGAGGAT had a PBM binding z-score of 1.77.

For GGTACAGGGTCAAGGCCAGAGTACGCGTATTGAT, the PBM binding z-score stood at 4.52.

For the sequence CGATCTAGGTCAAGGACAGTGAATCTCCGCACGC, the PBM binding z-score was determined as 0.643.

With CGTCCAAGGTCAAGGTCAGTGCAAGAGACTCGAA, the PBM binding z-score was 5.5.

ATATGTACGTTAGCTGGGGTCATTCAGACTAGGC came in with a PBM binding z-score of 5.16.

Take GGAACGAGGGCAAAGTTGATACCATCTGTCGACG: the PBM binding z-score was 1.48.

On to TCGAGTAGGTTAGGAGCATTCAGAATGGCGTCGA, for which the PBM binding z-score is -0.474.

For TCTCGGAGGACATGAAAGGTCAGAGCTCGACATC, the PBM binding z-score is 2.81.

Regarding GATACAGGGTCAGCTAGAGGCCAGAGAATGGAAA, the PBM binding z-score amounted to 3.42.

In turn, CCGACTGGGCCATCAGGTCATTGATATCAACGTT gave a PBM binding z-score of 1.63.

As for CGAACTAGGTCATTGACAGGCCAGTGAATAGTAA, the PBM binding z-score was determined as 1.88.

For CGTCAAAGTTCAACTAACGTAACGTAAAGCACGC, the PBM binding z-score is 4.1.

Regarding CCTTACGGGTCACGAGGTTATAACACGACGAGCG, the PBM binding z-score was 5.28.

As to CGTCAAAGTTCAACTATGGTAACGTAAAGCACGC, the PBM binding z-score was determined as 4.35.

In turn, CCTACTGGGCCACGAAAGGTCATTGATTCAGTGA gave a PBM binding z-score of 4.21.

In turn, TCATATTGGTAAATGCTAGGTGAAAGTCCGATCT had a PBM binding z-score of 0.687.

In turn, AGAATGAGGTTATTAGGATCAGGGAATTGCGGTC had a PBM binding z-score of 2.7.

Take CAAACTAGGTCAAAGGTGAAAGTCGAGCCAACCA: the PBM binding z-score worked out at 4.04.

For the sequence ATCTATAGGTAAAGTTCAGTGAAAGATCGATAGA, the PBM binding z-score stood at 1.65.

For the sequence AGAATGAGGTTATACGAAGATCAGGGAAGAAAGT, the PBM binding z-score was determined as 1.13.

Turning to TCTTGTAGATCAACAGGAGGTTAAGACAGATCGA, the PBM binding z-score was 0.563.
